The values that follow come from PubChem BioAssay AID2551 (National Center for Advancing Translational Sciences (NCATS), 2010).

The whole screen tested about 310,000 compounds, of which about 17,000 (5.5%) were called active. Inconclusive results (about 11%) are left out. The call rests on the fitted dose curve; in most records, active means well fitted inhibition curve with a large enough effect; inconclusive means small, poorly fitted or top-dose-only effect, or effect the other way; inactive means no such curve, though single readings can be large or run the other way. The full list was thinned out, with actives kept by preference.
On the % scale 0 is the no-effect control and ±100 the full control effect; potency means the concentration at half of the fitted maximal effect.

Nuclear receptor ROR-gamma (Mus musculus), sequence (P51450 whole entry, looked up, the tested form may be a part): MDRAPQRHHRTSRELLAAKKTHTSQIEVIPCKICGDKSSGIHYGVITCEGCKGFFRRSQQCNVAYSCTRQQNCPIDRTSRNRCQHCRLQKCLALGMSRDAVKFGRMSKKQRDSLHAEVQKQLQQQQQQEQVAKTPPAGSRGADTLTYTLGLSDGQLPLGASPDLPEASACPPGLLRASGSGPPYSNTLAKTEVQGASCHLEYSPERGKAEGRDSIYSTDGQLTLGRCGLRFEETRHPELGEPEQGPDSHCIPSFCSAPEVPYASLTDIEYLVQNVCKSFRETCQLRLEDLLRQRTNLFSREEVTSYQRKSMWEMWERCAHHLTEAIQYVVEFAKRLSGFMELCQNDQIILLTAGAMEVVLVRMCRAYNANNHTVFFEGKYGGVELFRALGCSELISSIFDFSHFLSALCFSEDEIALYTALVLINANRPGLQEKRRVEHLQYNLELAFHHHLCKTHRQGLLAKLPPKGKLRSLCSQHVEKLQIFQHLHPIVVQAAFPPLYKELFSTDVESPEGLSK

This test concerns the target Nuclear receptor ROR-gamma (Mus musculus) (UniProt P51450). In words: qHTS for inhibitors of ROR gamma transcriptional activity. Further: nearly all actives have a fitted effect of over 60% in size. The note with it: Drosophila S2 Gal4-RORgamma UAS-luciferase reporter, 20 h; series mostly up to 53.6 µM; activity change, negative = inhibition: at the top concentration. The method, boiled down:
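Stably transfected Drosophila Schneider cells are the test system, with ROR gamma fused to Gal4 and luciferase under UAS control; luminescence is read after 20 hr of 700 uM copper sulfate induction at ambient temperature.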
On the technique in general: Quantitative high-throughput screening tests each substance at several concentrations.
In the case of `CC(=O)c1cccc(OCc2cc(C(=O)NC(C)Cc3cccnc3)no2)c1` (stereo unspecified), the “activity change, negative = inhibition” value is 31.8% (inactive).
On to `CC(C)(C)SCCNC(=O)c1cccc([N+](=O)[O-])c1`, for which the “activity change, negative = inhibition” value is 13.9% (inactive).
For `CC(Oc1cc2oc(=O)c3c(c2cc1Cl)CCCC3)C(=O)NCc1ccncc1` (stereo unspecified), the “activity change, negative = inhibition” value was -13% (inactive).
The same measure, in the same setting: with `COc1ccc(NC(=O)CN2C(=O)COc3ccc(S(=O)(=O)N4CCOCC4)cc32)c(OC)c1` the figure was -9.23% (inactive); with `Cc1ccc2c(c1)N(CC(=O)N1CCCC(C)C1)C(=O)CO2` (stereo unspecified), -14.2% (inactive).
With `O=S(=O)(c1ccc(Br)cc1)N1CCC(c2nc3ccccc3[nH]2)CC1`, the “activity change, negative = inhibition” value is 39.6% (inactive).
Same read-out and setting: with `O=C(Nc1cnccn1)c1cccnc1` the figure was 13.5% (inactive).
Consider `Cc1nn(C(C)C(=O)NCCC2=CCCCC2)c(=O)c2nn(-c3ccccc3)c(C)c12` (stereo unspecified), for which the “activity change, negative = inhibition” value is -18.5% (inactive).
Same read-out and setting: with `Cc1ccc(N2CCN(c3ccc([N+](=O)[O-])cn3)CC2)c(C)c1` the figure was -2.68% (inactive); with `CC(=O)NC(Cc1c[nH]c2ccccc12)C(=O)NCCc1ccccc1` (stereo unspecified), 6.43% [at 1.91 µM] (inactive).
The same measure, in the same setting: to `CC(=O)OC(C(=O)NC1CCCCC1)c1ccccc1` (stereo unspecified) belongs -6.92% [at 10 µM] (inactive).
In the case of `COc1ccc2nc(Nc3nc4ccc(NC(C)=O)cc4s3)sc2c1`, the Potency was 2.82 µM (active).
Take `Cc1cc(C)n(-c2ccc(NC(=O)C3CCCCN3C(=O)c3cccs3)cc2)n1` (stereo unspecified): the “activity change, negative = inhibition” value was -11.8% (inactive).
As for `COc1ccc(C(C)NC(=S)NC2CCCCC2)cc1OC` (stereo unspecified), the Potency is 11.2 µM (active).
`Cc1cccc(C)c1NC(=O)CS(=O)CC(=O)N1CCN(c2ccccc2)CC1` (stereo unspecified): the “activity change, negative = inhibition” value was -19.9% (inactive).
On the same count and under the same terms, to `Cn1cnc2c1c(=O)n(Cc1ccccc1C#N)c(=O)n2C` belongs -22% (inactive).
Consider `COc1ccccc1N1CC(O)=C(c2nc3ccccc3s2)C1=N`, for which the “activity change, negative = inhibition” value is -40.9% (inactive).
Still for that read-out and setting: to `Oc1c(Br)cccc1/C=N/Nc1c(F)c(F)c(F)c(F)c1F` belongs 21.4% (inactive); to `CCOc1cc(/C=N/Nc2cc(C)nc3ccc(C)cc23)ccc1O`, -24.7% (inactive); to `N[C@@H](Cc1ccccc1)C(=O)N1CCC(C(=O)NCC(=O)Nc2ccc(F)cc2)CC1`, -3.33% (inactive).
Regarding `CC1CCCCN1CCCNc1ccc(C(CC(N)=O)NC(=O)c2ccccc2)cc1[N+](=O)[O-]` (stereo unspecified), the “activity change, negative = inhibition” value is -13.3% (inactive).
Take `COc1ccc(NC(=S)N2CCCC(CO)C2)c(OC)c1` (stereo unspecified): the “activity change, negative = inhibition” value is 7.55% (inactive).
On the same count and under the same terms, with `COc1ccc(C(=O)Nc2cc(C)c(NC(=O)c3ccccc3OC)cn2)cc1` the figure was -27.9% (inactive).
Same read-out and setting: to `CC(C)c1ccc(C2C(C(=O)c3ccco3)=C(O)C(=O)N2CC2CCCO2)cc1` (stereo unspecified) belongs -4.63% (inactive).
With `CCOc1ccc(-c2n[nH]c(=S)n2/N=C/c2cc3c(cc2[N+](=O)[O-])OCO3)cc1`, the activity change, negative = inhibition was -47.7% [at 10 µM] (inactive).
Same read-out and setting: with `CS(=O)(=O)c1ccc2nc(NC(=O)c3ccc(N4CCCC4=O)cc3)sc2c1` the figure was 33.9% (inactive).
For `CCN(Cc1ccccc1)C(=O)CN1C(=S)NC(C)(C)CC1C` (stereo unspecified), the Potency was 11.2 µM (active).
`CC1CC(c2ccccc2)n2nc(NC(=O)c3cccs3)nc2N1` (stereo unspecified): the Potency is 14.1 µM (active).
For the molecule `C=CCNC(=S)N/N=C/c1ccc(OCc2ccccc2)cc1`, the “activity change, negative = inhibition” value was -11.3% (inactive).
Consider `O=C(Cn1nnc(-c2ccccc2)n1)NCc1ccc2c(c1)OCO2`, for which the “activity change, negative = inhibition” value is -22% (inactive).
`O=c1c2c(nc3nc[nH]n13)CCC2`: the “activity change, negative = inhibition” value is 11.8% (inactive).
On to `COc1cccc(NC(=O)C(=O)c2cn(CC(=O)N3CCOCC3)c3ccccc23)c1`, for which the “activity change, negative = inhibition” value is 28.9% (inactive).
Same read-out and setting: with `Cc1ccn2c(=O)c(C(=O)NCCC3=CCCCC3)c(O)nc2c1` the figure was -18.2% (inactive); with `O=C(CN(C(=O)CCC(=O)Nc1nccs1)c1ccc(F)cc1)NCc1ccc2c(c1)OCO2`, 32.5% (inactive).
`CNC(=S)N/N=C/c1cn(Cc2ccc(C)cc2)c2ccccc12`: the “activity change, negative = inhibition” value was 31.1% (inactive).
Still for that read-out and setting: to `CCOc1ccccc1NC(=O)NC1CCCCCCC1` belongs -21.3% (inactive).
For the molecule `CCn1c(C)cc(=O)cc1-c1ccc(Cl)cc1`, the “activity change, negative = inhibition” value is 0.704% (inactive).
On to `Cc1scc(C(=O)NNC(=S)NCc2ccccc2)c1C`, for which the Potency is 2 µM (active).
`COc1ccc(C2=NN(c3ccccc3)C(c3cccs3)C2)cc1` (stereo unspecified): the “activity change, negative = inhibition” value is 23.1% (inactive).
`Cc1ccc(C(C[N+](=O)[O-])c2c(C)cc3ccccn23)cc1` (stereo unspecified): the Potency is 22.4 µM (active).
As for `Cc1ccnc2nc(C(=O)OCC(=O)N(CC(C)C)CC(C)C)nn12`, the “activity change, negative = inhibition” value is 25.7% (inactive).
For the molecule `Cc1ccccc1C(=O)NC(=S)NC1CC1`, the Potency is 14.1 µM (active).
Turning to `CCCCN(C)CCCNC(=O)c1cc(-c2cccs2)nc2ccccc12`, the “activity change, negative = inhibition” value is -15.9% (inactive).
On to `S=C(Nc1ccc(Br)cc1Cl)NC1CCN(Cc2ccccc2)CC1`, for which the Potency is 10 µM (active).
For the molecule `Oc1ccc(Br)cc1C=Nc1ccc2[nH]ncc2c1`, the Potency is 11.2 µM (active).
In the case of `COc1ccc(-c2nc(CS(=O)CC(=O)NCc3ccccc3)c(C)o2)cc1OC` (stereo unspecified), the “activity change, negative = inhibition” value is 3.74% (inactive).
On the same count and under the same terms, with `Cc1cccc(C(=O)N2CCCN(C(=O)c3cccc(C)c3)CC2)c1` the figure was 14.8% (inactive).
In the case of `COC(=O)c1sc2[nH]c(=S)n(N)c(=O)c2c1C`, the Potency is 7.08 µM (active).
As for `COC(=O)CCc1ccccc1S(=O)(=O)N(CCC(=O)OC)Cc1ccccc1`, the “activity change, negative = inhibition” value is -5.18% (inactive).
`Cc1ccc(/C([O-])=C(/C(=S)NCc2ccco2)[n+]2ccccc2)cc1[N+](=O)[O-]`: the “activity change, negative = inhibition” value is -3.72% (inactive).
On the same count and under the same terms, to `O=C(O)C1CC=CCC1C(=O)Nc1ccccc1C(=O)N1CCN(c2ccccc2)CC1` (stereo unspecified) belongs 3.34% (inactive).
